Source: PubChem BioAssay (NCI)
Several values for one entry are separate records, joined by “and”; a condition that tells them apart may be missing. Equal entries are not always repeated. About 83,000 compounds went through this panel and 20% of them were active in at least one assay; those are over-represented in the sample as a whole.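 Compound tested at a single concentration for 48 hours in 96-well plates; a percent growth value below 10 was scored as active.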 The source holds several records for some structures; these can differ, active in one and inactive in another. Activity calls are given as the source filed them.

Tested on: A498 renal
Assay: NCI-60 one-dose screen, 48 h (100 = growth as untreated, 0 = no growth, -100 = all killed)
Settings: 10 µM unless noted
Description: Growth inhibition of the A498 human tumor cell line is measured as a screen for anti-cancer activity. Cells are grown in 96 well plates and exposed to the test compound for 48 hours. Compounds are tested at a single concentration, which is 10^-5 M for most compounds. The reported endpoint is percent growth (GI% or GIPRCNT), where numbers from 0 - 100% represent growth inhibition, and numbers from -100% - 0 represent cell death. For example, a value of 40 represents 60% growth inhibition. A value of 0 means no net growth occurred over the course of the experiment. A value of -40 indicates 40% of cells at the beginning of the experiment died by the end of the experiment. A value of -100 means all cells are dead at the end of the experiment.
NCI-60 Human Tumor Cell Lines Screen was performed using the standard one-dose NCI protocol, which is described in more detail at https://dtp.cancer.gov/discovery_development/nci-60/default.htm.
Compounds with GIPRCNT values below 10 were considered active. Activity score was based on GIPRCNT using the following formula: […]
Score is 0 for GIPRCNT values of 100 or above, 50 for GIPRCNT values of 0, and 100 for GIPRCNT values of -100.

| Compound | growth |
| --- | --- |
| NC(=O)C1CC2C=CC1C2 (stereo not given) | 112% (inactive) and 89.4% (inactive) |
| COc1cc(/C=N/Nc2nc3c([nH]2)c(=O)n(C)c(=O)n3C)ccc1O | 82.3% (inactive) and 77.6% (inactive) |
| CCOc1ccc2nc3cc(N)ccc3c(N)c2c1 | 71% (inactive) and 79.9% (inactive) |
| Nc1cc(-c2cccc(OC(F)(F)F)c2)nc2ccc(N3CCCC3)cc12 | 19.9% (inactive) and 22.5% (inactive) and -7.01% (active) |
| CC(C)(O)Cn1cc(-c2ccc3nc(OC4CC4)ccc3c2)c2c(N)ncnc21 | 64.9% (inactive) and 21% (inactive) |
| S=C1SCN(Cc2ccccc2)CN1Cc1ccccc1 | 74.4% (inactive) |
| CCN(CC)CCc1nc(-c2ccccc2)no1 | 108% (inactive) and 110% (inactive) |
| COc1cc2c(Nc3ccc(Cl)c(Cl)c3F)ncnc2cc1OCC1C[C@@H]2CN(C)C[C@@H]2C1 (stereo not given in full) | -95.7% (active) and -81.6% (active) |
| Cc1cc(-c2ccc(NS(=O)(=O)c3ccccc3)c(C)c2)ccc1NS(=O)(=O)c1ccccc1 | 90.8% (inactive) and 89.8% (inactive) |
| CCOc1ccc2cc(-c3nn(CC4CCNCC4)c4ncnc(N)c34)ccc2c1 | 73% (inactive) and 37% (inactive) |
| CCN1CCN(CCNc2nccc(-c3c(-c4cccc(O)c4)nc4sccn34)n2)S1(=O)=O | 74.2% (inactive) and 66.8% (inactive) |
| CN(C)c1ccc2nc3ccc(=[N+](C)C)cc-3sc2c1 | 58.4% (inactive) and 75.9% (inactive) |
| CC1=C(/C=C/C(C)=C/C=C/C(C)=C/C=N/NC(=S)NC(=S)N/N=C/C=C(C)/C=C/C=C(C)/C=C/C2=C(C)CCCC2(C)C)C(C)(C)CCC1 | 23.6% (inactive) and -47.4% (active) |
| Nc1nc(SC/C=C/CCl)c2[nH]cnc2n1 | 83.6% (inactive) and 91.6% (inactive) |
| COc1ccccc1NC(=O)OCC#CCOC(=O)Nc1ccccc1OC | 87.5% (inactive) and 92.8% (inactive) |
| CCCCCn1sc(=O)n(Cc2ccc(CNC(=O)C(C)c3ccc(CC(C)C)cc3)cc2)c1=O (stereo not given) | 113% (inactive) and 40% (inactive) |
| COc1ccccc1C(C)=O | 92% (inactive) and 108% (inactive) |
| CC(=O)Nc1cccc2c1CCCC2 | 97.8% (inactive) and 121% (inactive) |
| COc1cc2nc(N3CCN(C(=O)C4COc5ccccc5O4)CC3)nc(N)c2cc1OC (stereo not given) | 105% (inactive) and 94.2% (inactive) and 101% (inactive) |
| Nc1ccc2ccc(N)cc2c1 | 100% (inactive) |

| Compound | growth |
| --- | --- |
| Clc1ccc(SSc2ccc(Cl)cc2)cc1 | 87.9% (inactive) and 74.6% (inactive) |
| COc1ccc(S(=O)(=O)N2CCOCC2)cc1NC(=O)c1[nH]c(C)c2c1CCCCC2=O | 93.5% (inactive) and -15.8% (active) |
| CCOC(=O)c1sc(N)nc1-c1ccccc1 | 94.5% (inactive) |
| COc1c(/C(C)=N/N=c2sc(C(C)=O)nn2-c2ccc(Cl)cc2)c(Oc2ccccc2)c(OC)c2occc12 | 100% (inactive) and 77.1% (inactive) |
| CCCCCCCCCCCCCCCc1cc(O)ccc1N | 133% (inactive) and 122% (inactive) |
| Cc1ncsc1CCO | 81.3% (inactive) and 97.6% (inactive) |
| CCN(CC)CCCC(C)N(Cc1ccccc1)CC(O)c1ccc(Cl)cc1 (stereo not given) | 91% (inactive) and 116% (inactive) |
| Oc1ccccc1C=NCC1CCC(CN=Cc2ccccc2O)CC1 (stereo not given) | 117% (inactive) |
| CCN(CC)CCOc1ccc(/C=N/Nc2nc3c([nH]2)c(=O)n(C)c(=O)n3C)cc1 | 88.5% (inactive) and 88.9% (inactive) |
| Cn1c(SSc2ccc(-c3cccnc3)n2C)ccc1-c1cccnc1 | 82.2% (inactive) and 95.7% (inactive) |
| COc1ccc2nc(Cl)cc(C)c2c1 | 86% (inactive) and 83.4% (inactive) |
| O=C(O)CSCc1nc2ccccc2[nH]1 | 97% (inactive) |
| CNc1ccc2nc3ccc(=[N+](C)C)cc-3sc2c1 | 57.8% (inactive) and 49.1% (inactive) |
| CN1CCN(c2ccc3nc(-c4c(N)c5c(F)cccc5[nH]c4=O)[nH]c3c2)CC1 | 29% (inactive) and 14.6% (inactive) |
| O=C1c2ccccc2C(=O)N1/N=C/c1ccc2c(c1)OCO2 | 81.4% (inactive) |
| CC(=O)Nc1ccc2cc3ccc(NC(C)=O)cc3nc2c1 | 115% (inactive) and 113% (inactive) |
| Nc1n[nH]c(=S)n1-c1ccc(Cl)cc1 | 109% (inactive) |
| CC1=NN(c2ccccc2)C(=O)C1C(=O)c1ccccc1 (stereo not given) | 92.4% (inactive) |
| NC(=S)NN=C1CCC(C2CCCCC2)CC1 (stereo not given) | 88.2% (inactive) |
| N#CCCOc1ccccc1 | 101% (inactive) |
